Measured values from paper PMC4336329 (PLoS ONE, 2015).
Hit rate of the full screen: of about 310,000 compounds, about 14,000 (4.5%) showed an effect of 50% or more. Effects have a minus sign here. Only a selection was taken, and strong results are over-represented in it overall.

Biological target: human ether-à-go-go-related gene (hERG) potassium channel (human, UniProt Q12809)
Experiment: primary screen, population patch clamp on CHO cells stably expressing hERG; higher = less effect of the substance
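Further: peak tail current of the secondary pulse compared with the same well before compound.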

human ether-à-go-go-related gene (hERG) potassium channel, sequence (Q12809 whole entry, looked up): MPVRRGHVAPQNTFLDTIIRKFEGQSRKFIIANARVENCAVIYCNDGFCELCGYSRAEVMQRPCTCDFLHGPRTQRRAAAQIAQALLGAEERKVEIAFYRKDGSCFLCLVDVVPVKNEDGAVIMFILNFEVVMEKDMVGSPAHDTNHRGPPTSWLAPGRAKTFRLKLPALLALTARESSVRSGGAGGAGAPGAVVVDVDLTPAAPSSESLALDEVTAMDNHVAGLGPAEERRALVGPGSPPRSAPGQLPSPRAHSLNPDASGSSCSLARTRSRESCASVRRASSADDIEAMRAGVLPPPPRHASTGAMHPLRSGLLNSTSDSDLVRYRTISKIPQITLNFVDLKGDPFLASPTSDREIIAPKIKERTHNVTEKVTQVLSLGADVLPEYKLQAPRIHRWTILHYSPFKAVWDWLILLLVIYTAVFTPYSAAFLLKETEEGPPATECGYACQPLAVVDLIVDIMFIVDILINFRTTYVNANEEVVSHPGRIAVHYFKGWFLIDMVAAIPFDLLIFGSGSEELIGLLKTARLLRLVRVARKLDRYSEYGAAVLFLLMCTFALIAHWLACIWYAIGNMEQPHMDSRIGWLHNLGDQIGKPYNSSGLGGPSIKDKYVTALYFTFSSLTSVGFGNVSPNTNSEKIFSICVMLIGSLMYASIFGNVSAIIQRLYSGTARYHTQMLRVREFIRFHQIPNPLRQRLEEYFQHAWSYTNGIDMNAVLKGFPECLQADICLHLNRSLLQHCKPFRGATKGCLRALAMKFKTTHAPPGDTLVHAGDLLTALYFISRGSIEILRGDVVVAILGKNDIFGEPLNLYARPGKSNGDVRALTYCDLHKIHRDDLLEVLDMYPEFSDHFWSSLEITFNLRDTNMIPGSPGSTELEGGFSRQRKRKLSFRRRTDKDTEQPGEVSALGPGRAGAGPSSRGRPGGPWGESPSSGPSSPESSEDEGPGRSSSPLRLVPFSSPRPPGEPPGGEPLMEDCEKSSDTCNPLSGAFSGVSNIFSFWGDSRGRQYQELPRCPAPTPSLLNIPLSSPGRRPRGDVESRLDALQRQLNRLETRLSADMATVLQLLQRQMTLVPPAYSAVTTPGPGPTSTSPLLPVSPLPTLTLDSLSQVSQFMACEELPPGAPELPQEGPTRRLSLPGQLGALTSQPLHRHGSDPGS

| Compound | hERG current change (%, negative = inhibition) at 10uM [%] |
| --- | --- |
| O=[N+]([O-])c1cccc(CN2CC=C(c3ccc(F)cc3)CC2)c1 | -39.2 |
| O=C(COC(=O)c1ccccc1Oc1ccccc1)NCc1ccco1 | -19.1 |
| Cc1ccc(S(=O)(=O)NCCC(c2ccc(F)cc2)c2ccco2)cc1 (stereo not drawn) | 10.8 |
| COc1ccc2oc(C(=O)c3ccccc3)c(NC(=O)CN3CCN(C)CC3)c2c1 | -59.8 |
| CC(C)(C)c1ccc(C(=O)Nc2ccc(Oc3cccnc3)nc2)cc1 | -61.2 |
| COc1ccc(N2C(=O)CC(N3CCCCC3)C2=O)cc1 (stereo not drawn) | 18.6 |
| Cc1ccc(OCC(=O)NCCN2CCN(C(=O)COc3ccc(C)cc3)CC2)cc1 | -65.9 |
| COc1ccc(C(=O)NCC(=O)OCC(=O)c2cc(OC)c(OC)c(OC)c2)cc1OC | 28.5 |
| O=C(Nc1cccc2ccccc12)c1cccc([N+](=O)[O-])c1 | 11.6 |
| CC(=O)Nc1sc2c(c1CN1CCN(c3ccc(F)cc3)CC1)CCCC2 | -6.73 |
| O=c1cc(O)c(-c2cccc(C(F)(F)F)c2)c(Cl)[nH]1 | 22.5 |
| CCOC(=O)c1c(C)n(Cc2ccco2)c2c1cc(O)c1ccccc12 | 6.11 |
| Cc1ccc(S(=O)(=O)N(C)C)cc1-n1c(SCC(=O)Nc2ccc(F)cc2Cl)nc2ccccc2c1=O | 0.00438 |
| O=C(CCc1ccccc1)NNC(=O)c1ccc(NC(=O)c2ccccc2)cc1 | 2.53 |
| O=C(COc1ccc(F)cc1)Nc1ccc(-n2cnnn2)cc1 | -49.5 |
| CCn1cc(C(=O)OC)c(=O)c2cc(S(=O)(=O)N(C)C3CCCCC3)ccc21 | -28.4 |
| CCOC(=O)N1CCC(N2CCN(Cc3ccc(F)c(F)c3)C(CCO)C2)CC1 (stereo not drawn) | -44.7 |
| COc1ccc(C(=O)NCC(C)NC(=O)c2ccc(OC)c(Br)c2)cc1Br (stereo not drawn) | 4.83 |
| O=C(Cc1n[nH]c(=O)c2ccccc12)Nc1cccc(S(=O)(=O)N2CCCC2)c1 | -5.36 |
| CCOc1cccc(CNCCO)c1OCc1ccc(Cl)cc1.Cl | -53.2 |
| CCS(=O)(=O)N1CCN(S(=O)(=O)c2ccc3c(c2)OCCO3)CC1 | 17.5 |
| COc1cc(CNc2ccc3c(c2)CCC3)cc(OC)c1O | 12.2 |
| CN1C(=O)C2(C(C#N)=C(N)N(c3ccc(Cl)cc3)C3=C2C(=O)CC(C)(C)C3)c2ccccc21 (stereo not drawn) | -6.79 |
| Cc1nn(Cc2ccc(Cl)cc2)c2sc(C(=O)OCC(N)=O)cc12 | -52.1 |
| COc1ccc(CCNCc2ccsc2)cc1OC | 1.86 |
| Cc1nn(-c2ccccc2)c(C)c1/C=N/NC(=O)CSc1nnc(-c2ccccc2)n1-c1ccc(Cl)cc1 | 5.46 |
| CCOc1cc(NC(=S)NCC2CCCO2)c(OCC)cc1NC(=O)C1CC1 (stereo not drawn) | 36.2 |

| Compound | hERG current change (%, negative = inhibition) at 10uM [%] |
| --- | --- |
| COc1ccc(-c2ocnc2C(=O)Nc2ccc3c(c2)CCC3)cc1 | 8.64 |
| CCC(C)(C)NC(=O)CN(Cc1ccccc1Cl)C(=O)CCC(=O)Nc1cc(C)ccn1 | -4.7 |
| Cc1ccc2oc(/N=C(\N)NC(=O)C(C)(C)C)nc2c1 | 4.85 |
| COc1ccc(CCN(C)C2CCCN(C(=O)c3sccc3C)C2)cc1OC (stereo not drawn) | -55 |
| O=C(c1cccs1)N1CCC(C(=O)N2CCN(Cc3ccc4c(c3)OCO4)CC2)CC1 | -59.9 |
| CN(CC(=O)Nc1cccc(F)c1)C(=O)/C=C/c1cn(Cc2ccccc2)nc1-c1cccnc1 | -48.8 |
| O=C(CO/N=C/c1ccc(OC(F)F)cc1)NCc1cccs1 | -62.6 |
| COc1ccc(OCC(=O)N2CCN(C(=O)c3ccccc3)CC2)cc1 | -12.6 |
| O=C(Nc1cccc([N+](=O)[O-])c1)c1ccccc1 | 7.97 |
| Cc1nc2ncnn2c(Nc2ccc3c(c2)OCO3)c1Cc1ccccc1 | -55.1 |
| CCn1c(C)[n+](CCOC(C)=O)c2cc(Cl)c(Cl)cc21.[I-] | -8.87 |
| COc1ccc(CNC(=O)Cn2nc(Cc3cccnc3)c3ccccc3c2=O)cc1 | -43.3 |
| Nc1nonc1-n1nnc(C(=O)N/N=C/c2ccc(Br)cc2)c1CSC1=NCCS1 | -3.36 |
| O=C(CCCc1nc2ccccc2s1)NCc1ccccc1F | -20.2 |
| O=C(/C=C/c1ccccc1Cl)NCCCn1ccnc1 | -17 |
| CCC(CC)c1nn2c(N)c(/C=C3\C=Nc4ccccc43)c(=O)nc2s1 | 0.567 |
| O=C(NCc1ccc(-c2csnn2)cc1)C1CC1 | 7.09 |
| CCn1c(=O)cc(SCC(=O)N2CCN(c3ccccc3OC)CC2)c2ccccc21 | -52 |
| CNC1=C([N+](=O)[O-])CC([N+](=O)[O-])=C(N2CCNCC2)N1C | 8.57 |
| COc1ccccc1NC(=O)COn1nnc2ccc(S(=O)(=O)N3CCOCC3)cc21 | 4.92 |
| CCOC(=O)C1(CCc2ccccc2)CCN(C(=O)C2CCCO2)CC1 (stereo not drawn) | -13 |
| Cn1c(CCN2CCCCC2)nc2cc(NC(=O)COc3ccc(Cl)cc3)ccc21 | -84.8 |
| CCCn1nnnc1SCC(=O)Nc1cccc(NC(=O)c2ccco2)c1 | -34.8 |
| CCOC(=O)c1c(C)[nH]c(C(=O)N2CCc3cc(OC)c(OC)cc3C2)c1C | -12.3 |
| COc1ccc(-n2ncc3c2CC(C)(C)CC3NC(=O)c2c(C)cc(=O)oc2C)cc1 (stereo not drawn) | -51.1 |
| O=C(NC(=S)Nc1ccc2oc(=O)ccc2c1)c1cccc(Cl)c1 | 4.11 |
| Cc1cccc2c(C(=O)O)c3cccc(C)c3nc12 | 1.39 |
